Among all 1,300 compounds or so, about 930 (72%) were called active. The set was probably picked from earlier hits. Only a sample is shown. Results with a measured potency or affinity are listed apart. Unmarked numbers belong to inactive results.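 Rule for the calls: active = fitted curve reaches 40% activation signal increase at or below the top valid tested concentration in every replicate test; inconclusive = replicate tests disagree in their calls; inactive = all replicate tests inactive, including effects opposite the expected signal rise.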

The nature of this assay: miR-122 inhibitors in Huh7 reporter cells, dose response, cell-based, Huh7 psiCHECK-miR122, Renilla luciferase, cherry-pick (AID 652053). As to conditions: 48 h; series mostly up to 35 µM; activation (miR-122 inhibition): at the top concentration.
Regarding `COc1ccc(NC(=O)N(C)C[C@H]2Oc3ccc(NC(=O)Nc4ccc(C(F)(F)F)cc4)cc3CC(=O)N([C@@H](C)CO)C[C@@H]2C)cc1`, the “activation (miR-122 inhibition)” value was 2.76% [at 30 µM].

Turning to `COc1ccc(NC(=O)N(C)C[C@@H]2Oc3ccc(NC(=O)Nc4ccc(C(F)(F)F)cc4)cc3CC(=O)N([C@H](C)CO)C[C@H]2C)cc1`, the “activation (miR-122 inhibition)” value was 4.93%.

`Cc1ccc(S(=O)(=O)N(C)C[C@@H]2Oc3ccc(NC(=O)Nc4ccc(C(F)(F)F)cc4)cc3CC(=O)N([C@@H](C)CO)C[C@@H]2C)cc1`: the “activation (miR-122 inhibition)” value is -7.06%.

As to `Cc1ccc(S(=O)(=O)N(C)C[C@@H]2Oc3ccc(NC(=O)Nc4ccc(C(F)(F)F)cc4)cc3CC(=O)N([C@H](C)CO)C[C@@H]2C)cc1`, the “activation (miR-122 inhibition)” value was 12.7%.

As for `CSC(=S)NCc1cccnc1`, the “activation (miR-122 inhibition)” value was 33.8%.

`Cc1ccc(NC(=O)N(C2=NCC(C)S2)c2ccccc2)cc1` (centres undefined): the “activation (miR-122 inhibition)” value was 7.27%.

As to `Cc1ccc(SC(C)C(=O)NCCC2=CCCCC2)cc1` (centres undefined), the “activation (miR-122 inhibition)” value is 0.132%.

`Cn1c(=O)c2cc(S(=O)(=O)NCCC(=O)NCCC3=CCCCC3)ccc2n(C)c1=O`: the “activation (miR-122 inhibition)” value is -7.18%.

Regarding `Cc1ccc(-c2nnc(SCc3ccc(C#N)cc3)n2Cc2ccco2)cc1`, the “activation (miR-122 inhibition)” value is 25.7%.

For `COc1ccc(OC)c(-n2cc3c(=O)n(C)c(=O)n(C)c3c2)c1`, the “activation (miR-122 inhibition)” value is 22.8%.

Regarding `CC(C)c1cc(C(=O)N/N=C/C(Br)=C/c2ccccc2)n[nH]1`, the “activation (miR-122 inhibition)” value was 38%.

With `O=C(Nc1nc2c(s1)CCc1ccccc1-2)c1ccco1`, the “activation (miR-122 inhibition)” value was 33%.

As to `CCc1nc2ccc(C(=O)N3CCN(C(=O)c4ccco4)CC3)cn2c1N(C)C(=O)COc1ccccc1`, the “activation (miR-122 inhibition)” value is -12.7%.

For `Cc1ccc(NC(=O)COc2ccc(Br)cc2CO)cc1`, the “activation (miR-122 inhibition)” value was -3.88%.

For the compound `CC(=O)N1[C@H](CNC(=O)CN(C)C)[C@H](c2ccc(C3=CCCCC3)cc2)[C@@H]1CO`, the “activation (miR-122 inhibition)” value was 0%.

`CC(=O)N(C)C[C@@H]1[C@@H](c2ccc(-c3cccnc3)cc2)[C@H](CO)N1C(=O)C1CC1`: the “activation (miR-122 inhibition)” value was -1.89%.

On to `CC(=O)N(C)C[C@H]1[C@H](c2ccc(-c3cccnc3)cc2)[C@@H](CO)N1C(=O)C1CC1`, for which the “activation (miR-122 inhibition)” value was 4.37%.

For `CN1[C@H](CO)[C@@H]2c3ccccc3N(C(=O)c3ccc(F)cc3)C[C@@H]21`, the “activation (miR-122 inhibition)” value was 15.8% [at 30 µM].

In the case of `O=C(c1ccc(F)cc1)N1C[C@H]2[C@@H](c3ccccc31)[C@H](CO)N2C(=O)c1ccc(F)cc1`, the “activation (miR-122 inhibition)” value was 12.4%.

Take `CC(=O)N1C[C@H]2[C@@H](c3ccccc31)[C@@H](CO)N2C(=O)c1ccc(F)cc1`: the “activation (miR-122 inhibition)” value is -1.27%.

Regarding `O=C(Nc1ccccc1F)N1C[C@@H]2[C@H](c3ccccc31)[C@H](CO)N2C(=O)c1ccc(F)cc1`, the “activation (miR-122 inhibition)” value was 24.2% [at 30 µM].

Turning to `CC(=O)N1[C@H](CO)[C@@H]2c3ccccc3N(C(=O)c3ccc(F)cc3)C[C@@H]21`, the “activation (miR-122 inhibition)” value is 16.7%.

`O=C(Nc1ccccc1F)N1C[C@H]2[C@@H](c3ccccc31)[C@H](CO)N2C(=O)c1ccc(F)cc1`: the “activation (miR-122 inhibition)” value was 15.8%.

For `O=C(Nc1ccccc1F)N1C[C@@H]2[C@H](c3ccccc31)[C@@H](CO)N2C(=O)c1ccc(F)cc1`, the “activation (miR-122 inhibition)” value was 17%.

With `CC(C)C(=O)Nc1ccc2c(c1)C(=O)N(C)[C@@H]1CC[C@@H](CC(=O)NCc3cccc(F)c3)O[C@H]1CO2`, the “activation (miR-122 inhibition)” value is -10.4%.

As for `CN1C(=O)c2cc(NC(=O)C3CC3)ccc2OC[C@H]2O[C@H](CC(=O)NCc3cccc(F)c3)CC[C@H]21`, the “activation (miR-122 inhibition)” value was -7.82%.

Regarding `CC(C)C(=O)Nc1ccc2c(c1)C(=O)N(C)[C@@H]1CC[C@H](CC(=O)NCc3cccc(F)c3)O[C@@H]1CO2`, the “activation (miR-122 inhibition)” value was 8.41%.

Regarding `Cc1ccc2c(CN3CCCc4ccccc43)cc(=O)oc2c1C`, the “activation (miR-122 inhibition)” value was -5.95%.

Take `CNC[C@H]1Oc2c(NC(=O)C3CCOCC3)cccc2C(=O)N([C@H](C)CO)C[C@@H]1C`: the “activation (miR-122 inhibition)” value was -3.4%.

As for `C[C@H](CO)N1C[C@H](C)[C@@H](CN(C)Cc2ccncc2)Oc2c(NC(=O)C3CCOCC3)cccc2C1=O`, the “activation (miR-122 inhibition)” value was 9.97%.

Take `CCOC(=O)N1CCN(c2ncnc3c2oc2nc(C(C)C)c4c(c23)CCC4)CC1`: the “activation (miR-122 inhibition)” value is -9.07%.

For `CC(=O)Nc1ccc2nc(CN3CCC(CO)(CCc4ccccc4)CC3)ccc2c1`, the “activation (miR-122 inhibition)” value was -3.36%.

`COc1ccc(N(Cc2ccccc2)S(=O)(=O)c2cccc(C(=O)NC3=NCCS3)c2)cc1`: the “activation (miR-122 inhibition)” value was 29.8%.

For the compound `CCOC(=O)c1[nH]c(C)c(C(=O)Nc2ccccc2C)c1C`, the “activation (miR-122 inhibition)” value is 1.56%.

Take `Cc1ccc(N2CC(C(=O)Nc3nccs3)CC2=O)cc1Cl` (centres undefined): the “activation (miR-122 inhibition)” value is 14.3%.

With `c1csc(CNc2ncnc3ccc(-c4ccc5c(c4)OCO5)cc23)c1`, the “activation (miR-122 inhibition)” value is -12.4%.

Turning to `CCC(=O)N(C)C[C@@H]1[C@@H](c2ccc(C3=CCCC3)cc2)[C@H](CO)N1C(=O)CC`, the “activation (miR-122 inhibition)” value is 6.67%.

For the compound `N#Cc1ccc(CSc2nnc(-c3cccnc3)o2)cc1`, the “activation (miR-122 inhibition)” value is 6.98%.

With `Cc1ccc(S(=O)(=O)NC(C)(C)CSc2nnc(Nc3ccccc3)s2)cc1`, the “activation (miR-122 inhibition)” value is 10.9%.

`COCCOC(=O)c1c(C)oc2ccc(NS(=O)(=O)c3ccc(C)cc3)cc12`: the “activation (miR-122 inhibition)” value was 37.7%.

Regarding `CCc1noc(C)c1C(=O)OCC(=O)c1ccc(NC(C)=O)cc1F`, the “activation (miR-122 inhibition)” value was 8.21%.

For the compound `COc1ccccc1N1CCN(C(=O)CSc2nnc(NC(=O)C3CCC3)s2)CC1`, the “activation (miR-122 inhibition)” value is -5.81%.

As to `O=C(c1ccccc1F)N1C[C@H]2[C@@H](c3ccccc31)[C@@H](CO)N2CC1CCCCC1`, the “activation (miR-122 inhibition)” value was -11%.

`CCCNC(=O)N1C[C@H]2[C@@H](c3ccccc31)[C@@H](CO)N2Cc1ccc(F)cc1`: the “activation (miR-122 inhibition)” value is 16.7%.
